Screening data: PubChem, National Center for Advancing Translational Sciences (NCATS)
Rows were chosen to be rich in hits. Some 3.6% of all compounds tested hit in one or more screens of this group.
D1 ag: human D1 receptor agonism. P21728. HEK293 T-REx D1 cells, calcium flux, agonist mode. activation, % at 2 µM. actives 1% (n = 360,000). AID 504660; note: 0% is about no effect
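Agonism was scored from calcium flux recorded over 180 s (1 read/s) after pintool compound addition, following a 10-cycle baseline. Cells were inducible force-coupled HEK293 TREx D1, plated overnight at 30 C and loaded with no-wash calcium dye.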
D1 antag: antagonists of human D1 dopamine receptor. P21728. HEK293 TREx D1 cells, calcium flux, dopamine EC80; stronger effect = lower value. actives 3.2% (n = 360,000). AID 504652. activity change, negative = inhibition, % at 10 µM; in the data active = activity change below about -30%; note: % is set by controls: 0 for no effect and ±100 for the full control effect
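HEK293 T-REx cells expressing inducible, force-coupled D1 receptor; no-wash Ca dye, 30–90 min RT. Cmpd → 180 s read at 1 Hz → EC80 DA → 180 s read.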
LDHA inh: LDHA (human) enzyme inhibition; P00338; purified LDHA, NADH/diaphorase-resazurin fluorescence; stronger effect = lower value; activity change, % (values are at about 110 or 230 µM); actives 0.15% (n = 480,000); AID 1347041; in the data active = activity change below about -30%;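 note: plate controls were DMSO wells for no effect and wells without enzyme for full effect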
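Resorufin fluorescence (ex540/em590), read at 0 and 20 min after diaphorase/resazurin addition, reports the NADH left after a 5 min room-temperature reaction of 2 nM human LDH5 with 0.06 mM NADH and 0.2 mM pyruvate.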
TRHR agonist: agonists of human TRH receptor | P34981 | TRHR cells, calcium flux fluo-8, FDSS agonist mode | activation, % at 2 µM | actives 0.18% (n = 360,000) | AID 493084; note: 0% is about no effect
Target sequence (P34981 whole entry, looked up): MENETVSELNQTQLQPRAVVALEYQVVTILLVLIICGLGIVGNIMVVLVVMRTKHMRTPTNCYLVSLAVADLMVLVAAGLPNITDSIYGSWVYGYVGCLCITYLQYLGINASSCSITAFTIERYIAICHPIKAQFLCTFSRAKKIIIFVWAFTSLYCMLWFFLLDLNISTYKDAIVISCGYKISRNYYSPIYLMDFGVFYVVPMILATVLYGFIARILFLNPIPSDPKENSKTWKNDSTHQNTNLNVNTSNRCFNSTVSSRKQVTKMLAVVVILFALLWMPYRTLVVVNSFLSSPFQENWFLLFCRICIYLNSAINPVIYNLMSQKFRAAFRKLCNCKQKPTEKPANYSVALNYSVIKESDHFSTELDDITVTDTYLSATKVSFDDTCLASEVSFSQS
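TRHR-expressing cells, plated overnight in medium with 10% serum, were loaded with fluo-8 calcium dye at room temperature. After a 10 s baseline, library compound was pin-added and calcium release was recorded kinetically (ex 480/em 530) as agonist response.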
TRHR PAM: allosterically enhances the human TRH receptor | P34981 | actives 0.66% (n = 360,000) | enhancement, % at 2 µM | TRHR cells, fluo-8 calcium fluorescence, EC20 TRH enhancement; in the data active = enhancement above about 30%; note: 0% is about no effect
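Enhancer read-out: after compound pinning and an initial kinetic agonist-mode read, an EC20 of TRH (10 nM final) was injected and fluo-8 calcium signal (Ex 480/Em 530) followed at 1 s/cycle for 100 cycles in TRHR-expressing cells.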
D1 potentiator: potentiators of human D1 dopamine receptor | P21728 | AID 504651 | HEK293 TREx D1 cells, calcium flux, dopamine EC20 potentiation | potentiation, % at 10 µM | actives 0.036% (n = 360,000); in the data active = potentiation above about 30%; note: 0% is about no effect
* = called active by the depositor; · = no result given. Cut-off read from the data, not from the text of the source, unless noted: active = activation above about 30%; inactive = the rest.

SMILES	D1 ag	D1 antag	LDHA inh	TRHR agonist	TRHR PAM	D1 potentiator
Cc1c(C(=O)Nc2ccc(S(=O)(=O)N(C)C)cc2)oc2c(Cl)cccc12	·	·	6.0	·	·	·
COc1ccc(/C=C(\NC(=O)c2ccc(OC)cc2)C(=O)NC(CCSC)C(=O)O)cc1 (stereo unspecified)	1.1	-2.7	-7.5	-0.1	-1.6	-10.2
Cc1ccc(S(=O)(=O)N2CCC3(CC2)OCCO3)cc1	20.1	-31.5*	-4.4	0.9	3.7	-2.9
CCCCC/C(CCCCCCC/C(CCCCC)=N/NC(N)=O)=N/NC(N)=O	·	·	-1.1	·	·	·
COc1ccc(CCNC(=O)CSc2cn(Cc3cccc(C)c3)c3ccccc23)cc1OC	34.3*	10.2	-4.3	0.6	-3.7	0.8
C=CCNC(=O)CN(c1ccc(F)cc1)S(=O)(=O)c1ccc(OC)cc1	3.2	-48.9*	-9.2	0.0	3.0	-11.8
CCCCn1nc(C(=O)N(C)Cc2ccccc2N2CCCCC2)c2ccccc2c1=O	·	·	1.7	·	·	·
CS(=O)(=O)Nc1ccc(C(=O)NCc2ccccn2)cc1	5.6	14.8	-3.3	0.1	0.6	-8.9
O=C1NCCN(Cc2ccc(F)cc2)C1=O	-2.4	-40.6*	0.3	0.8	1.6	-0.8
Clc1cccc2c1Sc1ccccc1CC2N1CCNCC1 (stereo unspecified)	56.7*	-77.9*	-9.8	5.4	3.7	-4.6
CC(=O)Nc1cccc(NC(=O)COc2ccccc2C)c1	6.9	-38.7*	2.1	-0.4	5.8	-7.3
CCOC(=O)/C(=C/C=C1\Sc2ccccc2N1CC)C(C)=O	218.8*	2.3	-9.8	80.1*	22.3	-0.1
CC(=O)Nc1cccc(NS(=O)(=O)c2c(C)noc2C)c1	·	·	3.4	·	·	·
COc1ccccc1N(CC(=O)NCCSc1ccccc1)S(=O)(=O)c1ccc(C)cc1	30.7*	-17.1	-6.3	0.4	-5.9	1.3
CC(NC(=O)c1ccc(SC(F)F)cc1)c1ccccn1 (stereo unspecified)	·	·	2.5	·	·	·
COc1cccc(-c2nn(-c3ccccc3)cc2/C=C\C(=O)c2cccs2)c1	33.2*	-13.2	-4.1	-0.4	1.6	0.9
O=C(NCc1ccccc1)C1CCCN1S(=O)(=O)c1ccc(F)cc1 (stereo unspecified)	-0.1	4.8	-3.4	-1.9	-0.3	-0.8
CCOc1ccc(NC(=O)N2CCC3(CC2)Oc2ccccc2C(=O)N3Cc2ccccc2F)cc1	·	·	7.1	·	·	·
CC(=O)Nc1cccc(OCC(O)Cn2cnc3ccccc32)c1 (stereo unspecified)	1.4	-0.3	-0.7	0.8	11.6	-1.4
CSCCC(NC(=O)c1ccc(-c2ccc(Cl)cc2)s1)C(=O)O (stereo unspecified)	·	·	0.9	·	·	·
CC1=CC(C)(C)N(C(=O)c2ccccc2)c2ccc(C)cc21	56.8*	-13.0	3.0	8.0	-3.2	-2.5
CN(C)C(=O)CN1CCN(c2ccnc3c(F)ccc(F)c23)CC1	·	·	0.0	·	·	·
CC(C)Oc1ccc(CNC(=O)C2CCCCN2S(=O)(=O)c2ccc(F)cc2)cc1 (stereo unspecified)	3.7	-39.7*	0.9	-0.5	13.1	-6.3
CCCCN(C)CCCNC(=O)Cn1ncc2c3ccccc3n(Cc3cc(C)ccc3C)c2c1=O	96.2*	-0.3	-3.3	-1.9	3.6	-1.4
Cc1ccc(C(=O)Nc2cccc(C(=O)NCc3ccccc3)c2)cc1	2.2	-10.1	-5.8	-0.9	-6.9	-11.7
SMILES	D1 ag	D1 antag	LDHA inh	TRHR agonist	TRHR PAM	D1 potentiator
O=C(CSc1ncnc2sccc12)Nc1ccccc1F	1.9	-4.9	-1.7	-0.7	-8.7	-1.6
Cc1cnc(C(=O)NC(c2ccccc2)c2ccccn2)cn1 (stereo unspecified)	·	·	5.3	·	·	·
COc1ccccc1Cc1nc2ccccc2nc1SCC(=O)N1CCCCC1	1.3	-1.7	1.0	0.1	3.5	-2.1
CC(C)c1ccc(CN(C(=O)c2nn(C)c(=O)c3ccccc23)C2CC2)cc1	·	·	12.2	·	·	·
COc1ccc(C2=NN(C(=O)c3cccs3)C(O)(C(F)(F)F)C2)cc1 (stereo unspecified)	2.6	0.0	0.9	-0.7	-6.1	-5.7
C#CCN1CCC(C(=O)N(C)Cc2ccc(Br)o2)CC1	·	·	0.1	·	·	·
Cc1ccc(C)c(C(=O)COC(=O)c2cc(C)nc3ccccc23)c1	·	·	10.8	·	·	·
COc1cc(Cl)c(C)cc1Nc1nc2ccccc2c2nnc(C)n12	2.7	-4.4	0.0	-0.5	33.0*	-2.9
COC(=O)C(CC(=O)c1ccc(Cl)cc1)c1ccc(C(C)C)cc1 (stereo unspecified)	8.7	-30.0*	-0.8	0.9	0.4	-4.5
Cc1cc(C)c(NC(=O)CCn2c(=O)c3cccn3c3ccccc32)c(C)c1	13.3	-49.3*	-4.8	0.2	-4.8	3.3
N#Cc1ccc(COC(=O)c2cccnc2N2CCOCC2)cc1	·	·	5.6	·	·	·
COc1cc(/C=N\NC(=O)CC#N)ccc1OC/C=C/c1ccccc1	-0.9	-38.5*	1.1	-0.1	-8.5	-8.7
O=C(Nc1cc(Cl)ccc1Cl)c1ccc(-c2ccccc2)cc1	12.1	-34.0*	-7.9	1.0	9.0	-0.8
Cc1ccc(N(CC(=O)N2CCN(c3ccc(F)cc3)CC2)S(=O)(=O)c2c(C)nn(C)c2C)cc1	-0.8	-5.8	-2.4	0.8	2.6	·
CCOC(=O)N1CCC(N2Cc3cccc(C(=O)Nc4ccc(F)cc4)c3C2=O)CC1	-0.2	-53.4*	-2.6	0.4	-1.9	-1.6
C=C(C)COc1ccc(-c2[nH]ncc2Oc2ccccc2OCC)c(O)c1	3.4	1.8	-1.7	-0.2	-2.6	0.8
Cc1nn(C(=O)c2c(F)cccc2F)c(C)c1S(=O)(=O)N1CCCCCC1	4.2	-62.6*	3.5	0.0	0.6	-3.5
CCN(CC)S(=O)(=O)c1ccc2c(c1)nc(SCC(=O)Nc1ccc(OC)cc1)n2CC	·	·	0.1	·	·	·
O=C(C/C=N\OCc1ccc([N+](=O)[O-])cc1)Nc1ccc(Cl)cc1	18.7	-30.2*	-5.5	0.3	-5.0	-7.3
COc1ccccc1CNC(=O)C1CCN(S(=O)(=O)c2ccc(-n3cnnn3)cc2)CC1	5.3	-38.7*	-10.4	-1.0	-1.8	-7.2
COC(=O)c1ccc(COC(=O)CCc2nc(-c3ccccc3)c(-c3ccccc3)o2)cc1	30.4*	-15.5	-4.5	1.2	0.0	-9.6
CN(C)c1ccc(/C=C/c2ccc3c4ccccc4ccc3[n+]2-c2ccccc2)cc1	4.1	-32.6*	5.0	2.4	-9.4	-4.5
COc1cccc2sc(Nc3nnc(-c4ccccc4Cl)o3)nc12	43.0*	-7.9	-11.1	11.3	-0.9	3.1
COc1ccccc1N(CC(=O)NCCc1ccccc1)S(C)(=O)=O	-0.3	19.3	-4.9	-0.3	14.2	-1.8
CC(C(=O)NCc1ccc(Cl)cc1)n1cccc1C(=O)c1ccccc1 (stereo unspecified)	13.7	14.2	-5.9	-0.8	4.4	6.7
O=C(Nc1ccc(Cl)cc1F)c1ccc(-c2ccccc2)cc1	·	·	5.9	·	·	·
O=C(CSc1ccccc1F)OCC(=O)N1CCN(C(=O)c2ccco2)CC1	-0.3	-5.3	-9.0	0.5	4.0	3.4
